The results in this text go back to PubChem BioAssay (NCI).

Assay [1] in a line: NCI Yeast Anticancer Drug Screen. Data for the rad50 strain (AID 155).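 Note: 0% = growth of vehicle-only cultures of the same strain.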 The following applies: S. cerevisiae rad50 strain growth inhibition; at 50.0 µM; active compounds read high. An outline of the steps:
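Growth of the mutant yeast was measured after compound exposure and referenced to vehicle-treated cultures.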

Assay [2] in a line: NCI Yeast Anticancer Drug Screen. Data for the mec2-1 strain (AID 157). The following applies: S. cerevisiae mec2-1 strain, at 50.0 µM, active compounds read high. The essentials:
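Cells of the genetically defined mec2-1 yeast strain are incubated with test compound. Inhibition of growth is calculated against vehicle-treated controls.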

Assay [3] is described as follows: NCI Yeast Anticancer Drug Screen. Data for the sgs1 mgt1 strain (AID 161).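 Note: 0% = growth of cultures given vehicle only.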 The following applies: S. cerevisiae sgs1 mgt1 strain, at 50.0 µM, active compounds read high. An outline of the steps:
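Read-out: growth inhibition vs vehicle controls. Cells: mutant yeast strain deficient in DNA damage repair.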

Assay [4] is described as follows: NCI Yeast Anticancer Drug Screen. Data for the cln2 rad14 strain (AID 165).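 Note: 0% = growth equal to vehicle treated cultures.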 The following applies: S. cerevisiae cln2 rad14 strain, at 50.0 µM, active compounds read high. The essentials:
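The screen exposed genetically defined yeast (cln2 rad14) to test compounds and scored growth inhibition relative to vehicle-treated controls.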

Assay [5] can be described thus: NCI Yeast Anticancer Drug Screen. Data for the bub3 strain (AID 167). The following applies: S. cerevisiae bub3 mutant strain, at 50.0 µM, active compounds read high. The essentials:
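Whole-cell yeast assay. The mutant strain was incubated with compounds, and growth inhibition was determined by comparison with vehicle-treated cells.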

Assay [6] can be described thus: NCI Yeast Anticancer Drug Screen. Data for the mlh1 rad18 strain (AID 175). The following applies: S. cerevisiae mlh1 rad18 strain growth inhibition; at 50.0 µM; active compounds read high. An outline of the steps:
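Compound-treated yeast growth, normalised to vehicle controls. Strain bears defined DNA repair mutations.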

The panel holds about 79,000 compounds, 15% with a hit somewhere; the sample as a whole holds those more often. A number with no mark means an inactive call. Active and inactive are the calls of the source. Cut-off read from the data, not from the text of the source: active = growth inhibition above about 70%; inactive = the rest.

For the molecule `N#CCC(=O)NCc1ccncc1`, the growth inhibition in assay [1] was -13.8%; in assay [2], -50.4%; in assay [3], -24.7%; in assay [4], 7.85%; in assay [5], -41%; in assay [6], -13.1%.
As for `O=C1C2=C(OCCO2)C(=O)C2=C1OCO2`, the growth inhibition in assay [1] is 12.4%; in assay [2] it was 18.4%; in assay [3], 28%; in assay [4], 7.55%; in assay [5] it was 12.2%; in assay [6] it was 4.4%.
For `COc1ccc(/C=N/N2CCN(/N=C/c3ccc(OC)cc3)CC2)cc1`, the growth inhibition in assay [1] is 9.85%; in assay [2], 9.7%; in assay [3], 9.2%; in assay [4], -6.1%; in assay [5], 5.1%; in assay [6], -5.35%.
On to `COc1ccc(OCC(=O)N2CCCCC2)cc1`, for which the growth inhibition in assay [1] was -2.95%; in assay [2] it was -11.6%; in assay [3], 0%; in assay [4] it was -40.2%; in assay [5], 13.2%; in assay [6], -1.65%.
With `CP(=O)(CCSc1ccccc1)c1ccccc1` (stereo not drawn), the growth inhibition in assay [1] is -12.5%; in assay [2] it was -20.5%; in assay [3], -0.85%; in assay [4], 23.6%; in assay [5] it was -10.7%; in assay [6], -21.1%.
Regarding `COC(=O)C[C@](O)(CCCC(C)(C)O)C(=O)O[C@@H]1C(OC)=C[C@]23CCCN2CCc2cc4c(cc2[C@H]13)OCO4`, the growth inhibition in assay [1] was 51.2%; in assay [2], 35.4%; in assay [3], 43.2%; in assay [4], 41%; in assay [5], 43.3%; in assay [6], 42.5%.
On to `CC(CC(O)CCCN(C)C)CC(C)(C)C` (stereo not drawn), for which the growth inhibition in assay [1] is 46.5%; in assay [2], 39.8%; in assay [3], 43.4%; in assay [4], 22.1%; in assay [5] it was 24.3%; in assay [6], 37.5%.
In the case of `COc1cccc2c(=O)c3c(oc12)CCC(C)C3` (stereo not drawn), the growth inhibition in assay [1] is -10.6%; in assay [2], 4.35%; in assay [3], 5.85%; in assay [4], -35.7%; in assay [5] it was -14.8%; in assay [6], -9.4%.
For the molecule `CCCCCCCCCCCCCCCC(=O)Nc1ccn(C2OC(CO)C(O)C2O)c(=O)n1` (stereo not drawn), the growth inhibition is -1.45% in assay [1]; -19.9% in assay [2]; 6.75% in assay [3]; 10.1% in assay [4]; -6.8% in assay [5]; -14.7% in assay [6].
On to `O=C(N/N=C/c1ccccc1Cl)c1ccccc1`, for which the growth inhibition in assay [1] was -19.4%; in assay [2], -1.25%; in assay [3], -5.3%; in assay [4], -7.55%; in assay [5] it was -4.05%; in assay [6], -9.6%.
In the case of `COc1cccc(C2C(C(=O)O)=C(CO)Oc3cc4c(cc32)OCO4)c1` (stereo not drawn), the growth inhibition in assay [1] was 21.4%; in assay [2], 15.8%; in assay [3] it was 21.9%; in assay [4], 13.6%; in assay [5] it was 12.6%; in assay [6], 15.2%.
Regarding `CCCCc1c(O)c(N=NC(=O)C[N+](C)(C)C)c2ccccc2c1O`, the growth inhibition was 31.5% in assay [1]; 40.2% in assay [2]; 22.8% in assay [3]; 11.6% in assay [4]; 0.85% in assay [5]; 36.9% in assay [6].
On to `C1=Nc2ccccc2/C1=C/c1c[nH]c2ccccc12`, for which the growth inhibition in assay [1] is 11.2%; in assay [2], -10.1%; in assay [3] it was 5.2%; in assay [4], 17.9%; in assay [5] it was 1.05%; in assay [6], 17.9%.
With `COC(=O)C1=NNC(c2ccc(C)cc2)C1` (stereo not drawn), the growth inhibition is 1.75% in assay [1]; -2.25% in assay [2]; -0.95% in assay [3]; -0.3% in assay [4]; -16% in assay [5]; 2.85% in assay [6].
As for `O=C(O)CSc1cc(Br)c(Br)cc1C(=O)O`, the growth inhibition in assay [1] is 6.05%; in assay [2], -11.3%; in assay [3] it was -0.85%; in assay [4], 9.5%; in assay [5], 9.8%; in assay [6] it was -15.9%.
Turning to `CCNC(=O)Oc1cccc(NC(=O)CC)c1`, the growth inhibition is 3.2% in assay [1]; -4.2% in assay [2]; -0.25% in assay [3]; -14.2% in assay [4]; 3.65% in assay [5]; 3.7% in assay [6].
For `CC(C)CCc1c(Cl)nc(Cl)nc1Cl`, the growth inhibition in assay [1] is 32.2%; in assay [2], 38.6%; in assay [3], 33.6%; in assay [4], 10.1%; in assay [5] it was 43.9%; in assay [6], 16.9%.
For `CCOC(=O)c1ccc(NC(=O)Nc2cc(C(F)(F)F)ccc2Cl)cc1`, the growth inhibition was 89.2% (active) in assay [1]; 28.3% in assay [2]; 92.9% (active) in assay [3]; 92.2% (active) in assay [4]; 86.7% (active) in assay [5]; 94% (active) in assay [6].
In the case of `COc1ccc(NC(C)=O)c(C(=O)CCNC(C)=O)c1`, the growth inhibition was -5.85% in assay [1]; -15.4% in assay [2]; -31.1% in assay [3]; -7.4% in assay [4]; -40% in assay [5]; -23.4% in assay [6].
Turning to `Clc1cc(Cl)c2ccc3c(Cl)cc(Cl)c4ccc1c2c43`, the growth inhibition was -18.6% in assay [1]; -33.3% in assay [2]; -10.8% in assay [3]; 7.3% in assay [4]; -30.8% in assay [5]; -20.6% in assay [6].
As to `C1CCN(c2nsc(N3CCCCC3)n2)CC1`, the growth inhibition was -13.7% in assay [1]; -5.15% in assay [2]; 2.95% in assay [3]; -52.1% in assay [4]; -14.6% in assay [5]; 18.2% in assay [6].
Turning to `Cc1c([O-])[n+]2cccc3ccn(c1=O)c32`, the growth inhibition in assay [1] is -28.7%; in assay [2], -13.6%; in assay [3] it was -16.7%; in assay [4] it was -11.1%; in assay [5] it was -2.4%; in assay [6] it was 12.1%.
With `CCNS(=O)(=O)c1ccccc1`, the growth inhibition in assay [1] was -8.55%; in assay [2], -29.2%; in assay [3], -2.7%; in assay [4] it was 5.9%; in assay [5], -1.95%; in assay [6], 14.7%.
Regarding `CC(C)(C)CC(C)(C)c1ccc(OCCOc2ccc([N+](=O)[O-])cc2N)cc1`, the growth inhibition in assay [1] is 56.5%; in assay [2], 11.1%; in assay [3] it was 41.6%; in assay [4], 4%; in assay [5] it was 4.9%; in assay [6], 26.1%.
`CC(=O)CC(C)(C)OCc1ccccc1`: the growth inhibition in assay [1] is -21.9%; in assay [2], -4.95%; in assay [3], -12.2%; in assay [4] it was -43.4%; in assay [5], 0.4%; in assay [6], 26.1%.
As to `COc1ccc(C(=O)OC2CCCN(C(=O)c3ccc(OC)cc3)C2)cc1` (stereo not drawn), the growth inhibition is 0.75% in assay [1]; 2.5% in assay [2]; 0.8% in assay [3]; 0.8% in assay [4]; 10.7% in assay [5]; -5.55% in assay [6].
Regarding `S=c1nc[nH]c2nc(Cl)[nH]c12`, the growth inhibition in assay [1] is -5.45%; in assay [2] it was -18.6%; in assay [3], -21.6%; in assay [4], -0.25%; in assay [5] it was -26.6%; in assay [6], 4%.
Take `CNS(=O)(=O)c1c(C)cccc1CC(=O)c1ccccc1`: the growth inhibition was -4.3% in assay [1]; 0.65% in assay [2]; 12.2% in assay [3]; -12.8% in assay [4]; 14.8% in assay [5]; -8.2% in assay [6].
`O=C1CSSCC(=O)Nc2ccccc2N1`: the growth inhibition was 6.35% in assay [1]; 0.5% in assay [2]; -0.2% in assay [3]; 16.2% in assay [4]; 19.4% in assay [5]; -4% in assay [6].
In the case of `CC(C)(C)C(=O)CN`, the growth inhibition in assay [1] was -19.4%; in assay [2], -10.1%; in assay [3], -9.55%; in assay [4], -71%; in assay [5], 11%; in assay [6], -2.65%.
With `O=C1CCc2cc3c(cc21)OCO3`, the growth inhibition in assay [1] is 4.8%; in assay [2], -33.8%; in assay [3], -3.95%; in assay [4] it was -9.35%; in assay [5] it was 6.7%; in assay [6], -6.15%.
For `c1ccc(Oc2ccc(-c3ccccc3)cc2)cc1`, the growth inhibition in assay [1] is -28.9%; in assay [2], -52.9%; in assay [3], 1.8%; in assay [4] it was -7.85%; in assay [5], -8.55%; in assay [6], -31.3%.
For `C/C(Nc1ccc(Cl)cc1)=C1/CCOC1=O`, the growth inhibition in assay [1] was 19.1%; in assay [2] it was 5.7%; in assay [3], 35.5%; in assay [4], 13.1%; in assay [5], 11.7%; in assay [6] it was -24.9%.
For the molecule `CCOC(=O)COc1cc2c(cc1Cc1ccc(OC)cc1)OCO2`, the growth inhibition is -5.4% in assay [1]; -7.45% in assay [2]; 5.45% in assay [3]; 6.2% in assay [4]; 39.4% in assay [5]; 11.7% in assay [6].
For the molecule `CCc1ccccc1N1C(=O)C(=O)C(c2nc3ccccc3s2)C(=O)C1=O`, the growth inhibition in assay [1] is 12.7%; in assay [2], 5.05%; in assay [3], 17.2%; in assay [4], 15.5%; in assay [5] it was 2.3%; in assay [6], 10.3%.
`O=C(N/N=C\c1ccc(Cl)cc1)c1ccccc1`: the growth inhibition is 8% in assay [1]; 6.9% in assay [2]; -0.1% in assay [3]; 4.45% in assay [4]; 7.05% in assay [5]; -4.55% in assay [6].
As to `O=S1(=O)CCNc2ccccc2O1`, the growth inhibition in assay [1] is -3.15%; in assay [2], -6.4%; in assay [3], -3.55%; in assay [4], -15.2%; in assay [5], 7.2%; in assay [6], 3.15%.
Turning to `CCCCC(=O)Nc1ccc(Cl)cc1`, the growth inhibition in assay [1] is 18.2%; in assay [2], 7.8%; in assay [3], 6.5%; in assay [4] it was 8.2%; in assay [5] it was -19.9%; in assay [6], 11.7%.
